Source: PubChem BioAssay AID1233 (SRMLSC, 2008)
Entries with a potency or affinity are not part of this list. Active and inactive are the calls of the source.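 How the source made its calls: active means a dose-response curve fit returns a half-maximal inhibitory concentration, extrapolated values included; inactive means the fit returns no such concentration.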

Target: HMG-CoA reductase [Enterococcus faecalis] (UniProt Q9FD70)
Test: class II HMG-CoA reductase inhibition potency – biochemical, Enterococcus faecalis, confirmation (AID 1233)

Compound	outcome
Cc1ccc(Cc2cncc(O)c2)cc1S(=O)(=O)O	inactive
OCCC1CN(Cc2cccs2)CCN1Cc1ccccc1 (configuration not stated)	inactive
Cn1c(SCC(=O)N2CCCC2=O)nnc1-c1ccccc1F	inactive
CCCCC(=O)Nc1cc(OCC)c(NC(=S)NC)cc1OCC	inactive
COc1ccc(-c2csc(N(CC3CCCO3)C(=O)c3ccco3)n2)cc1 (configuration not stated)	inactive
CCOc1ccc(-c2[nH]ncc2Oc2ccccc2OCC)c(O)c1	inactive
S=C(NCCc1ccccc1)N1CCN(Cc2ccccc2)CC1	inactive
N#CC(=C1CCCC1)c1nc(-c2ccc(Cl)cc2)cs1	inactive
Cc1cc(-c2ccccc2)nc(SCC(=O)N2CCCC2)n1	inactive
CCNC(=O)NC(=O)C(C)OC(=O)c1ccc(-n2nc(SC)sc2=S)cc1 (configuration not stated)	inactive
CN(C(=O)c1cc2ccccc2oc1=O)C1(C)CCS(=O)(=O)C1 (configuration not stated)	inactive
O=C(c1ccco1)N1CCCN(Cc2cn[nH]c2-c2ccc(-c3ccccc3)cc2)CC1	inactive
O=S(=O)(NCC1CCCO1)c1ccc2c(c1)OCCO2 (configuration not stated)	inactive
Cc1c(NC2(c3nnnn3-c3ccc(Br)cc3)CCCCC2)c(=O)n(-c2ccccc2)n1C	inactive
Cc1ccc(-c2cc(C(=O)O)n(-c3ccc(S(N)(=O)=O)cc3)n2)cc1	inactive
COc1ccc(CC(=O)OCc2cc(=O)n3cc(Br)ccc3n2)cc1OC	inactive
COC(=O)C1=C(C)Nc2c(c(=O)n(C)c(=O)n2C)C1c1cccnc1 (configuration not stated)	inactive
Cc1ccc(C(=O)CC2(O)C(=O)N(C)c3ccccc32)s1 (configuration not stated)	inactive
CCCNCc1cc(OC)c(OCc2ccccc2)cc1Br	inactive
Cc1[nH]nc2c1C(CCc1ccccc1)C(C#N)=C(N)O2 (configuration not stated)	inactive
COC(c1ccccc1)c1nnc(CCC(=O)NCCC(C)C)o1 (configuration not stated)	inactive
O=S1(=O)CC=C(CSC(=S)NC2CCS(=O)(=O)C2)C1 (configuration not stated)	inactive
Cc1ccc(S(=O)(=O)N2CCCC(C(=O)NCCCN3CCCCC3C)C2)cc1 (configuration not stated)	inactive

Compound	outcome
O=C(CCn1cnnn1)Nc1ccc(Cl)c(Cl)c1	inactive
O=C(COC(=O)c1cc(S(=O)(=O)N2CCCCC2)ccc1N1CCOCC1)NC1CCS(=O)(=O)C1 (configuration not stated)	inactive
COc1ccc(C(=O)NCCc2nnc(SCC(=O)Nc3ccccc3F)n2C)cc1	inactive
CC(C)OCCCNC(=O)Nc1cccc2ccccc12	inactive
O=C(O)C1CCCNC1 (configuration not stated)	inactive
Cc1cc(C=O)c2c(c1)C=CC1(Oc3ccccc3C(=O)N1C)O2 (configuration not stated)	inactive
CCOC(=O)C1CCN(C(=O)c2c(-c3ccccc3)noc2C)CC1	inactive
COc1ccc(C(=O)/C=C/c2ccc(N3CCCCC3)c([N+](=O)[O-])c2)c(OC)c1	inactive
CCOc1ccc(OCCCC(=O)Nc2nc3ccccc3[nH]2)cc1	inactive
COc1cc(/C=C2/C(=O)ON=C2C)ccc1OCc1cccc(F)c1	inactive
CC(C)CNC(=O)CSc1ccc(Cl)cc1	inactive
Cc1ccc(S(=O)(=O)NCCCCCC(=O)N(C)C)cc1	inactive
CC(=O)Nc1ccc(S(=O)(=O)N2CCCC2C(=O)O)cc1 (configuration not stated)	inactive
CN(Cc1ccccc1)c1nc(N)nc(Cl)c1C=O	inactive
CCOc1ccc(C2C(C#N)=C(N)Oc3cc(C)oc(=O)c32)cc1 (configuration not stated)	inactive
COC(=O)Cc1cc(=O)n2[nH]cnc2n1	inactive
O=C(NCc1cccs1)c1cc2c(s1)CS(=O)(=O)C2	inactive
CCOc1ccc(CN2CCN(Cc3cc4ccccc4[nH]3)CC2CCO)cc1 (configuration not stated)	inactive
CCC1CCCCN1C(=O)CCn1ccnc1 (configuration not stated)	inactive
COc1cc(S(=O)(=O)Nc2ccccc2C)ccc1NC(=O)c1ccncc1	inactive
Cc1ccc(S(=O)(=O)ON2C(=O)c3ccccc3C2=O)c(C)c1	inactive
C=CCNC(=O)C(C#N)c1nc2ccccc2nc1N1CCCCCC1 (configuration not stated)	inactive
CCc1c(C)nc2c(C#N)c(C)[nH]n2c1=O	inactive

Compound	outcome
NNc1nc2c(Cl)ccc(Cl)c2s1	inactive
CCN(CC)S(=O)(=O)c1cccc(C(=O)Nc2cc(C)cc(C)c2)c1	inactive
CC(C)(C)OC(=O)N1CCC[C@H]1c1nnc(SCc2ccccc2F)o1	inactive
COc1cc(OC)cc(C(=O)NC(C(=O)O)C23CC4CC(CC(C4)C2)C3)c1 (configuration not stated)	inactive
CSc1nc(-c2ccc(C)cc2)nc(C(Cl)Cl)n1	inactive
CC(C)N(C(=O)Cn1cnc2cc([N+](=O)[O-])ccc2c1=O)C(C)C	inactive
O=C(O)CCC(=O)NC(c1ccccc1)c1ccccc1	inactive
Cc1ccc(-c2noc(CSc3nnc(Cc4ccccc4)n3-c3ccc(Cl)cc3)n2)cc1	inactive
Cc1cc(/C=C(\C#N)C(=O)NCc2cccs2)c(C)[nH]1	inactive
COc1ccc(/C=N/NC(=O)C(C)Sc2ccccn2)cc1[N+](=O)[O-] (configuration not stated)	inactive
O=C(Nc1ccc(Cl)cc1)Nc1nnc(-c2ccncc2)s1	inactive
O=C(Cc1ccc2c(c1)CCCC2)Nc1ccccc1Cl	inactive
CC(C)c1ccc(NC(=O)COC(=O)/C=C/c2cccc(Br)c2)cc1	inactive
COc1ccc(N2C(=O)C(CN3CCCCC3)C2c2ccccc2)cc1 (configuration not stated)	inactive
CCCCC1C2=C(CC(C)(C)CC2=O)OC2=C1C(=O)CC(C)(C)C2	inactive
COc1ccc(CSc2nnnn2C)cc1[N+](=O)[O-]	inactive
COc1cc(C2NC(=O)NC(c3ccccc3)=C2C(C)=O)cc(Cl)c1OCC(=O)O (configuration not stated)	inactive
COC1(OC)N=C(NC(=O)Nc2ccccc2)C2(C#N)C(c3ccccc3)C12C#N (configuration not stated)	inactive
CCCOP(=O)(OCCC)c1nc(-c2ccccc2)oc1NCc1ccccc1	inactive
O=[N+]([O-])c1ccc(N/N=C/c2ccc(O)c(O)c2O)c(S(=O)(=O)N2CCOCC2)c1	inactive
CCN(CC)CCCCCOc1ccccc1OC	inactive
